Measured values as given in PubChem BioAssay AID1626 (SRMLSC, 2009).
The whole screen tested about 220,000 compounds, of which about 2,000 (0.91%) were called active. Inconclusive results (about 2%) are left out. The list is a sample of the results. Potency and affinity values are given separately. A number with no mark means an inactive call. Rule as the data show it: inconclusive = inhibition above about 80% without an active follow-up result; inactive = below that; test concentration not stated here.

Experiment: M. tuberculosis H37Rv growth inhibitors, H37Rv strain (AID 1626);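 also: bacteria incubated seven days before Alamar blue readout; 0% = bacteria only wells and 100% = bacteria with antibiotic wells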
Details: stronger effect = higher value, concentration not given here
`CC(C)CC(c1nnnn1CC1CCCO1)N1CCN(Cc2ccc3c(c2)OCO3)CC1` (stereo not given) gave an inhibition of 0.16%.
`CCN1C/C(=C/c2sccc2C)c2nc3ccccc3c(C(=O)O)c2C1` gave an inhibition of -0.78%.
`Nc1nnnn1CC(=O)N/N=C/c1cc([N+](=O)[O-])ccc1Cl` showed an inhibition of -0.24%.
For `Cc1ccc(C(=O)COC(=O)CN2C(=O)C3C4CCC(C4)C3C2=O)cc1[N+](=O)[O-]` (stereo not given), the inhibition was 19.5%.
`Cc1ccc(CNC(=O)c2ccc(Cn3nc(C)c(Cl)c3C)o2)cc1` gave an inhibition of 2.97%.
Work on `COc1ccc(NC(=O)CCN2CCOCC2)c(OC)c1` yielded an inhibition of -3.47%.
For `COc1ccc(-c2nc3ccccc3c(=O)n2CCOc2ccccc2C)cc1`, the inhibition was 0.63%.
`CC(C)c1cc(C(=O)O)c2ccccc2n1` gave an inhibition of -2.96%.
In the case of `COc1ccc(-n2c(-c3ccc(Br)cc3)c[n+]3c2CCC3)cc1`, the inhibition is reported as 2.38%.
`Brc1ccc(-c2cn3c(n2)CCc2ccc4cccnc4c2-3)cc1` gave an inhibition of -2.02%.
For `COc1cc(/C=N/NC(=O)COc2cc(C)cc(C)c2)ccc1OS(=O)(=O)c1ccc(C)cc1`, the inhibition was 10.7%.
In the case of `COc1cccc(NC(=O)COc2ccc3c(c2)CCC3)c1`, the inhibition is reported as 74.3%.
`COc1ccc(CC(=O)Nc2ccc3c(c2)CCC3)cc1` gave an inhibition of 9.72%.
`CCc1ccc(CN(C)CC(=O)Nc2ccc3c(c2)CCC3)cc1` gave an inhibition of 48%.
Work on `CC(=O)Nc1ccc(NC(=O)COc2ccc3c(c2)CCC3)cc1` yielded an inhibition of 10.5%.
For `Cc1cc(C(=O)Cn2nc(C(=O)O)c3ccccc3c2=O)c(C)n1CCc1ccc(F)cc1`, the inhibition was 3.54%.
`CC(C)OCCCNC(=O)Nc1cccc2ccccc12` gave an inhibition of -3.82%.
With `CCOC(=O)c1c(NC(=O)COc2cccc3c2CCN(C)C3=O)sc2c1CCC2` the inhibition was 31.8%.
`C/C(N)=C(/C#N)C(=O)COC(=O)c1ccccc1Oc1ccccc1` gave an inhibition of -2.05%.
For `O=C(Nc1ccc(N2CCN(C(=O)c3ccc(Cl)cc3)CC2)cc1)c1ccc2c(c1)OCCO2`, the inhibition was -4.15%.
Work on `O=C(Nc1ccc(N2CCN(C(=O)c3ccco3)CC2)cc1)c1ccccc1` yielded an inhibition of 7.16%.
In the case of `O=C(Nc1ccc(N2CCN(C(=O)c3ccco3)CC2)cc1)c1ccco1`, the inhibition is reported as -0.76%.
With `O=C(Nc1ccc(N2CCN(C(=O)c3ccc(Cl)cc3)CC2)cc1)c1cc2ccccc2o1` the inhibition was -12.4%.
`O=C(Nc1ccc(N2CCN(C(=O)c3ccccc3)CC2)cc1)c1ccc(Br)o1` showed an inhibition of 19.7%.
`O=C(Nc1ccc(N2CCN(C(=O)c3ccccc3)CC2)cc1)c1cc2ccccc2o1` gave an inhibition of 9.58%.
